The results in this text go back to PubChem BioAssay (NCI).

The panel holds about 83,000 compounds, 20% with a hit somewhere; the sample as a whole holds those more often.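 Negative percent growth values reflect cell death: -40 means 40% of the cells present at the start died, and -100 means all died.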 Values without a mark were called inactive. The source made the active and inactive calls.

This experiment deals with OVCAR-8 ovarian. Put plainly: NCI-60 one-dose screen, 48 h (100 = growth as untreated, 0 = no growth, -100 = all killed). Conditions: 10 µM unless noted. The procedure:
Growth inhibition of the OVCAR-8 human tumor cell line is measured as a screen for anti-cancer activity. Cells are grown in 96 well plates and exposed to the test compound for 48 hours. Compounds are tested at a single concentration, which is 10^-5 M for most compounds. The reported endpoint is percent growth (GI% or GIPRCNT), where numbers from 0 - 100% represent growth inhibition, and numbers from -100% - 0 represent cell death. For example, a value of 40 represents 60% growth inhibition. A value of 0 means no net growth occurred over the course of the experiment. A value of -40 indicates 40% of cells at the beginning of the experiment died by the end of the experiment. A value of -100 means all cells are dead at the end of the experiment.
NCI-60 Human Tumor Cell Lines Screen was performed using the standard one-dose NCI protocol, which is described in more detail at https://dtp.cancer.gov/discovery_development/nci-60/default.htm.
Compounds with GIPRCNT values below 10 were considered active. Activity score was based on GIPRCNT using the following formula: […]
Score is 0 for GIPRCNT values of 100 or above, 50 for GIPRCNT values of 0, and 100 for GIPRCNT values of -100.
Regarding `NC(=O)c1c(NC(=S)Nc2ccc(OC(F)(F)F)cc2)sc2c1CCC1(C2)OCCO1`, the growth is 99.7%.

For `Clc1cc(Cl)cc(-c2ccc(-c3ccc(/C=N/NC4=NCCN4)cc3)s2)c1`, the growth was 85%.

`CN(C[C@H]1Cc2c(cccc2N2CCN(c3ncccn3)CC2)CN1)[C@H]1CCCc2cccnc21`: the growth is 30%.

Take `S=C1CC(=S)NC(=S)N1`: the growth was 104%.

For `Cc1nc2ncccc2nc1Nc1ccc(S(=O)(=O)Nc2cncs2)cc1`, the growth is 103%.

In the case of `Cc1ccc(Nc2nnc(-c3ccc(Cl)cc3)o2)c(C)c1`, the growth was 95%.

Consider `CCN(CC)CCC(CNc1c2ccc(Cl)cc2nc2ccc(OC)cc12)c1ccccc1` (stereo not given), for which the growth was -15.1% (active).

On to `COc1ccc(C2C(C#N)=C(N)Oc3c2ccc2ccccc32)cc1` (stereo not given), for which the growth was 56.5%.

On to `CCOC(=O)CN1/C(=N/c2sc3c(c2C(=O)OCC)CCN(C(=O)OCC)C3)SC(=O)/C1=C\C(=O)OC`, for which the growth is 75.2%.

For the compound `CCN(CC)CCCC(C)Nc1c2ccc(Cl)cc2nc2cc(OC)c(OC)cc12` (stereo not given), the growth is 14.1%.

Take `C=C[C@@H]1C[C@H](O)Cc2ccccc2N1`: the growth is 103%.

In the case of `COC(=O)c1cc2cc(-c3ccc(OC)cc3)cnc2[nH]1`, the growth was 8.62% (active).

In the case of `O=[N+]([O-])c1cccc(-c2nc3sccn3c2-c2ccnc(NCCCNS(=O)(=O)c3ccc(Cl)cc3)n2)c1`, the growth was 20%.

Turning to `C=C(C)[C@@H]1CC[C@]2(C(=O)O)CC[C@]3(C)[C@H](CC[C@@H]4[C@@]5(C)C[C@@H](CC#Cc6ccc(C(F)(F)F)cc6)[C@H](O)C(C)(C)[C@@H]5CC[C@]43C)[C@@H]12`, the growth is 3.74% (active).

With `NC(=N\N=C/c1ccc(O)cc1)/C(N)=N\N=C/c1ccc(O)cc1`, the growth is 73.9%.

With `N#Cc1ccc(N2Cc3ccccc3OC3=C2C(=O)c2c(O)ccc(O)c2C3=O)cc1`, the growth was 3.86% (active).

As to `COc1cc(NC(=O)SC2=NCCS2)cc(OC)c1`, the growth was 98.7%.

Regarding `COc1ccc(-c2nc3sc(-c4cc(OC)c(OC)c(OC)c4)nn3c2/C=C2/C(=O)Nc3ccc(F)cc32)cc1`, the growth was 21.9%.

As for `Nc1cc2c(cc1C(=O)c1cccc(F)c1)OCCO2`, the growth was 91.1%.

As for `Clc1cccc(-c2cc(-c3ccc4c(c3)OCCO4)[nH]n2)c1`, the growth was 38.2% [25 µM].

Take `O=C(NS(=O)(=O)c1ccc2ccccc2c1)n1cc(-c2ccncc2)c(-c2ccc(Cl)c(O)c2)n1`: the growth was 72.5%.

Turning to `CCCCNC(=O)Oc1ccc(/C(=C(\C)c2ccccc2)c2ccc(OCCN(CC)CC)cc2)cc1`, the growth was 77%.

Consider `CCN(CC)CCC(CNc1ccnc2cc(Cl)ccc12)c1ccc(Cl)cc1` (stereo not given), for which the growth was 1.27% (active).

As to `CN(CCCCN(C[C@H]1Cc2ncccc2CN1)[C@H]1CCCc2cccnc21)C1CCC(F)(F)CC1`, the growth was 85.6%.

Consider `CN1CCN(CCCOc2ccc3nc(Nc4ccc(Cl)c(C(F)(F)F)c4)ccc3c2)CC1`, for which the growth is 73.6%.

`O=c1c2sc3ncccc3c2nnn1-c1ccccc1`: the growth is 104%.

On to `CCN(CC)CCCNc1nccc2ccc(Cl)cc12`, for which the growth is 94.8%.

As for `COc1ccc(S(=O)(=O)n2ccc(-c3ccc4c(c3)CCC(C)(C)O4)n2)cc1OC`, the growth is 74.6%.

`COc1ccc(OC)c(/C=C2\Oc3cc(OCCCN4CCCC4)ccc3C2=O)c1`: the growth is 78.1%.

In the case of `NC(N)=Nc1nc2ccccc2o1`, the growth is 110%.

Consider `CC(C)(C)NCCC(O)c1cc2c(Cl)cc(Cl)cc2c2cc(C(F)(F)F)ccc12` (stereo not given), for which the growth is -81.1% (active).

Turning to `CCO/C=N/C1=C(C#N)C(c2ccc(Cl)cc2)c2c(c3ccccc3n(C)c2=O)O1` (stereo not given), the growth is 86.3%.

Regarding `COc1cc(-c2nn(-c3cccc(NC(=O)c4cccc(C(F)(F)F)c4)c3)cc2-c2ccncc2)ccc1Cl`, the growth is 11.8%.

Turning to `COc1ccc2c(c1)[nH]c(=O)c1c3cc(C)c(C)cc3cn21`, the growth was -27.5% (active).

For the compound `COC1=C(OC)C(=O)C(CCCCCCCCCC[P+](c2ccccc2)(c2ccccc2)c2ccccc2)=C(C)C1=O`, the growth was -48.3% (active).

Consider `COC(OC)c1ccccc1`, for which the growth is 98.9%.

With `COc1cc(/C=C/C(=O)c2cccc(-n3cc(-c4cc(OC)c(OC)c(OC)c4)[nH]c3=O)c2)cc(OC)c1OC`, the growth is 6.44% (active).

Regarding `Brc1cccc(-c2cc(-c3ccc4nccnc4c3)[nH]n2)c1`, the growth was 29.3% [25 µM].

`Cc1[nH]c2ccc(F)cc2c1CCNC(=O)C1CCN(C(=O)c2ccccc2)CC1`: the growth was 93.3% [25 µM].

For the compound `NC(N)=N/N=C/c1ccc(-c2ccc(-c3cc(Cl)cc(Cl)c3)s2)cc1`, the growth was 33.1%.
